PubChem BioAssay AID449739 (Vanderbilt High Throughput Screening Facility, 2010)
Screen size: about 100,000 compounds; about 4,200 (4.2%) were called active. The sample as a whole holds a higher share of actives than the screen did. Values without a mark were called inactive.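 The calls were made as follows: active = single-dose well whose peak fluorescence ratio is a statistical outlier from its plate by either plate-standardised score or position-corrected B-score; inactive = the rest.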

Biological target: Voltage-dependent T-type calcium channel subunit alpha-1H (Homo sapiens) (UniProt O95180)
Assay: Cav3.2 calcium influx blockers – cell-based, Fluo-4 calcium fluorescence, FDSS, MLSMR library, primary screen (AID 449739)
Settings: Cav3.2-expressing cells, at 10 µM, active compounds read low

Sequence of Voltage-dependent T-type calcium channel subunit alpha-1H (Homo sapiens) (O95180 whole entry, looked up): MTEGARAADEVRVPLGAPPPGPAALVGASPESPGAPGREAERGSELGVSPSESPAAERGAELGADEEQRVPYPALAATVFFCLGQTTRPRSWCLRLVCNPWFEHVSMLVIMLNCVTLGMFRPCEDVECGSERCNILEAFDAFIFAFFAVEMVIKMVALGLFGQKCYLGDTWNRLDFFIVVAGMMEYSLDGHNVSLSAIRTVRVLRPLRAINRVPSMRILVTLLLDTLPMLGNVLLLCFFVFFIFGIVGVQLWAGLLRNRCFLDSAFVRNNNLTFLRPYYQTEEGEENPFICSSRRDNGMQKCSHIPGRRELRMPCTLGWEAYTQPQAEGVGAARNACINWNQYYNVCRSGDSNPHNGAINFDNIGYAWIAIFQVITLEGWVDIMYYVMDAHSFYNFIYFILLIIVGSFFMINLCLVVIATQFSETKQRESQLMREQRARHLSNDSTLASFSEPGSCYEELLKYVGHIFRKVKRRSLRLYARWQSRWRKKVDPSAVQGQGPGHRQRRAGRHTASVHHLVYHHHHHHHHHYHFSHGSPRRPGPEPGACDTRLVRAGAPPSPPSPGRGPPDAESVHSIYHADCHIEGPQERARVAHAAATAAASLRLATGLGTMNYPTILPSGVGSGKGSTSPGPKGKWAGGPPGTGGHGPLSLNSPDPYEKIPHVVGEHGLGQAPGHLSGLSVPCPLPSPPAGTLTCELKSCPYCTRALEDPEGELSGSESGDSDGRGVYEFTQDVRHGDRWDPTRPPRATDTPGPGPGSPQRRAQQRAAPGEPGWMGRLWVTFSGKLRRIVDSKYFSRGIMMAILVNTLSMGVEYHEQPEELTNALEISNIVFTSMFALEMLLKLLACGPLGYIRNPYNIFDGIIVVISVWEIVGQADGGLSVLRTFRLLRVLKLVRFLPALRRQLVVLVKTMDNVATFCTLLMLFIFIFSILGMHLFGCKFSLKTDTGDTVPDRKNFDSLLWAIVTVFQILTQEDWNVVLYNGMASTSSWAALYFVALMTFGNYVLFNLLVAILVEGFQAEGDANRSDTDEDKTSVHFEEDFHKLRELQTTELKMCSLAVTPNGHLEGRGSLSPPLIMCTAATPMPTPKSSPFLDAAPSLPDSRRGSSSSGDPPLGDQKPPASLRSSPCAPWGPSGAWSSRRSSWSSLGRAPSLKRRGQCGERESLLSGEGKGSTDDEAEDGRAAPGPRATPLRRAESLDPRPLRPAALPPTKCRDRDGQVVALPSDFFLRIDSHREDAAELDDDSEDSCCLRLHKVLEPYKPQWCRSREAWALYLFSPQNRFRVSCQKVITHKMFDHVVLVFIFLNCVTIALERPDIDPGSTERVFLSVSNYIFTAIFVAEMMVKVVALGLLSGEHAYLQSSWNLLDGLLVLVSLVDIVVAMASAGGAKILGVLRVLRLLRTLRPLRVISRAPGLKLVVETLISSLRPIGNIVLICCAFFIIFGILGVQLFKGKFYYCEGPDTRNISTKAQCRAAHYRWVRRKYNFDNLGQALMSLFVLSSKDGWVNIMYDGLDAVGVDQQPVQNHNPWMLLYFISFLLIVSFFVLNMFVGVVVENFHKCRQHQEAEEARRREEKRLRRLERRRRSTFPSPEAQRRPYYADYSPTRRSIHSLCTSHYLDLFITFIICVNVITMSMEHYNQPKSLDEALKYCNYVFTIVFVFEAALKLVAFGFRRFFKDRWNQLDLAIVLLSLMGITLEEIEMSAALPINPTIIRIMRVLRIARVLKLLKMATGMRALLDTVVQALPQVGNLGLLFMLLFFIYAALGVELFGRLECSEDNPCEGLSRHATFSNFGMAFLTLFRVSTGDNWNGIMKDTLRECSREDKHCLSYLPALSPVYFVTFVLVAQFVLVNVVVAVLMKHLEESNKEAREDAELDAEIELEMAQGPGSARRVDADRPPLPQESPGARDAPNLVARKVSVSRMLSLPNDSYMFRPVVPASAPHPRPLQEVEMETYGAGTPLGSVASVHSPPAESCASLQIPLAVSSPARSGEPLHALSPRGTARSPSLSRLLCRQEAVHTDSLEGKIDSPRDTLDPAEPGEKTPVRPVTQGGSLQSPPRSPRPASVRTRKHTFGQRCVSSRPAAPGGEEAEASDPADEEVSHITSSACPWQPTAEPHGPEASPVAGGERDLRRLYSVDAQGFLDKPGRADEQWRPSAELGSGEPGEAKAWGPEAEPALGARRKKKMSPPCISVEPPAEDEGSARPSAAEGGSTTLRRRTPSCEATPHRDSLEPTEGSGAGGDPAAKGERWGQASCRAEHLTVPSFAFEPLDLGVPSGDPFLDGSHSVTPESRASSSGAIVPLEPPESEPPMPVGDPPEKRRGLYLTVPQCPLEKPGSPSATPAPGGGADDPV

SMILES	B-score
C=CCn1c(SCC(=O)NCc2ccccc2)nnc1-c1cc(Br)ccc1O	-6.89 (active)
O=C(Nc1ccccc1)OCc1cn(-c2ccc(Cl)cc2)nn1	-0.643
Oc1ccc2ccc3cccc[n+]3c2c1	-10 (active)
O=C(Nc1ccc(Oc2ccccc2)cc1)c1ccco1	-0.246
CCCn1c(SCC(=O)Nc2cccc(C(=O)OCC)c2)nnc1-c1ccoc1C	-5.22 (active)
COCCNC(=O)c1ccccc1-c1nc(-c2ccccc2Cl)no1	-0.0406
Cc1cc2nc(C)n(CCCNC(=O)Nc3ccccc3)c2cc1C	-1.52
COC(=O)c1sccc1NC(=O)CSc1ccccc1NS(=O)(=O)c1cc(Cl)ccc1Cl	-4.82 (active)
Cc1cc2nnc(SCC(=O)N3CCN(c4ccccc4)CC3)n2c(N)n1	0.355
CCn1c(COc2ccc(OC)cc2)nnc1SCC(=O)Nc1cc(OC)ccc1OC	-0.694
O=c1cc(-c2ccccc2)[nH]c2cc(F)ccc12	-1.92
C/C=C(\C)C(=O)NCCN1C2=NC[C@H](Cc3ccc(O)cc3)N2C[C@@H]1Cc1ccc(OC)cc1	-0.0234
CCNc1nc(N)nc(-c2cc(Cl)ccc2OC)n1	0.499
COc1cc(C2OC(c3cc(OC)c(OC)c(OC)c3)C(C)C2C)cc(OC)c1OC (stereo unspecified)	-2.38
O=C(CN1CCN(c2ncc(C(F)(F)F)cc2Cl)CC1)Nc1ccc2c(c1)OCO2	-1.4
Cc1ccc(CNC(=O)c2ccccc2CCc2ccccc2)cc1	0.145
C#CCN(N(C)c1ncc(C(F)(F)F)cc1Cl)S(=O)(=O)c1ccc2ccccc2c1	-1.26
O=C(CC1NCCNC1=O)Nc1ccc(Oc2ccccc2)cc1 (stereo unspecified)	-5.21 (active)
O=C(Cc1c[nH]c2ccccc12)OCCOC(=O)Cc1c[nH]c2ccccc12	-6.55 (active)
CCCCN1C(N)=NC[C@@H]1Cc1ccccc1	-0.563
NC(=O)C1=C[C@H](c2csc3ccccc23)C[C@H](OCc2ccc(CO)cc2)O1	0.00737
CCOC(=O)c1cccc(NC(=O)c2ccc(F)cc2F)c1	0.631
COC(=O)CN1C(C)=Nc2ccc(Br)cc2C1c1ccccc1 (stereo unspecified)	-0.737

SMILES	B-score
Cn1c(SCC(=O)N2CCCc3ccccc32)nc2ccccc2c1=O	-2.58
CC(C)(C)c1ccc(C(=O)NNC(=O)Cc2ccccc2)cc1	0.185
CCOc1ccc(N(CC(=O)NCc2ccc(OC)cc2)S(=O)(=O)c2c(C)noc2C)cc1	0.15
c1ccc(Nc2n[nH]nc2-c2ccccc2)cc1	-7.14 (active)
CCCC(=O)Nc1nc2ccc(NC(=O)c3cccnc3)cc2s1	-0.392
Cc1nc(-c2ccc(Cl)cc2)sc1C1(C)CC(c2ccccc2F)=NO1 (stereo unspecified)	1.15
CN(c1ccccc1)c1ccc(/C=c2\s/c(=C(/C#N)C(=O)C(C)(C)C)n(Cc3ccco3)c2=O)cc1	-7.8 (active)
Cc1nc(C(=O)NCc2ccccc2)sc1C1(C)CC(c2cccnc2)=NO1 (stereo unspecified)	0.0411
COc1ccc(C(=O)Nc2nc(-c3ccc(OC)cc3)c(-c3ccc([N+](=O)[O-])cc3)s2)cc1	-2.13
CCC(=O)OCc1c(C(F)(F)F)nn(C)c1Oc1cccc(C(F)(F)F)c1	-5.08 (active)
CCCNC(=S)NC1CC2CCCC(C1)N2CC(C)C (stereo unspecified)	1.82
O=C(CSc1nnc(-c2ccccc2)o1)N1CCOCC1	-0.483
O=C(NC1CC1)c1ccc2c(c1)NC(=O)c1ccccc1S2	-0.133
Cc1ccc(/C=N/NC(=O)C2=NNC(c3ccccc3)(c3ccccc3)C2)c(O)c1	-6.92 (active)
Cc1ccc(-c2nc3ccccc3[nH]2)cc1NC(=O)c1sc2ccccc2c1Cl	-3.3
Cc1cc2cc3c(N)[nH]nc3nc2cc1C	0.083
COc1cc(OC)c(/C=N/NC(=O)c2ccc([N+](=O)[O-])cc2)cc1Br	-0.234
Cc1[nH]c2ccccc2c1C(=O)COC(=O)C(C)C	0.085
CC1=C(C(=O)Nc2ccccc2)C(c2ccco2)C(C#N)=C(SCC(N)=O)N1 (stereo unspecified)	-0.16
Cn1c(C(=O)N2CCC(C(N)=O)CC2)cc2c(=O)n(C)c3ccccc3c21	0.0764
Cc1cnc(NC(=O)CSc2c(Cl)cccc2Cl)s1	-0.466
Cn1cccc1Cc1nnc(SCC(=O)NCCc2ccccc2)n1-c1ccc(F)cc1	-2.55
COCCCn1c(SCc2cccc(OC)c2)nc2cc(OC)c(OC)cc2c1=N	-0.819

SMILES	B-score
Cc1ccc2c(c1)-c1c(ssc1=S)C(C)(C)N2C(=O)CN1C(=O)c2ccccc2C1=O	-1.31
CC1=CC(C)(C)N(C(=O)CSc2nnc(-c3ccccc3)o2)c2ccc(C)cc21	-4.16 (active)
CC(C)(CCl)C(=O)Nc1ccc(Sc2ccc(F)cc2)cc1	-7.91 (active)
COP1(=O)C[C@@H](O)[C@@H](O)[C@@H](COCc2ccccc2)O1 (stereo partly specified)	0.634
COc1ccc(NC(=O)c2c(SC)nsc2SC)cc1	0.226
CCN(CC)S(=O)(=O)c1cc([N+](=O)[O-])ccc1NNC(=O)Nc1ccccc1	-4.53 (active)
CCn1cc(C(=O)NCC2COc3ccccc3O2)c2cc(OC)c(OC)cc2c1=O (stereo unspecified)	-0.122
Cc1ccc(S(=O)(=O)Oc2ccc(/C=N/NC(=O)c3c(Cl)cnn3C)cc2)cc1	0.419
c1ccc2c(CSCc3nc4ccccc4[nH]3)cccc2c1	-7.7 (active)
COC(=O)Cc1nc2ccccc2[nH]1	0.0867
COc1ccc2cc1Oc1ccc(cc1)C[C@H]1c3cc(c(OC)cc3CCN1C)Oc1c(O)c(OC)cc3c1[C@H](C2)N(C)CC3	1.81
CCNC(=S)N1CCN(C(=O)c2ccco2)CC1	-0.0983
CCCCNC(=O)c1onc(CSc2cccc(OC)c2)c1C(=O)O	-0.115
COc1cccc(N(C(=O)c2ccn[nH]2)C2(C(=O)Nc3c(C)cccc3C)CCCCC2)c1	-4.96 (active)
CCCc1nc2ccccc2c(=O)n1/N=C/c1ccc(O)c(O)c1	0.0906
CC(C)(C)C(=O)Nc1ccc(C(=O)N/N=C/c2ccccc2OC(=O)c2ccc(Cl)cc2Cl)cc1	-2.74
CC1CN(c2nc(-c3ccccc3)nnc2-c2ccccc2)CC(C)O1 (stereo unspecified)	-0.222
Clc1ccc(-c2nnc(-c3ccccc3)nc2N2CCSCC2)cc1	-2.83
Cc1ccnc(N2CCN(C(=O)CSc3nc4ccccc4nc3N3CCCCC3)CC2)c1	-7.43 (active)
CC1CC(C)CN(CC(=O)N2c3ccccc3CCc3ccccc32)C1 (stereo unspecified)	-3.85
CCOc1ccc(S(=O)(=O)n2ccnc2)c2ccccc12	0.109
CC1(c2nnc(-c3ccncc3)o2)CC(c2cccnc2)=NO1 (stereo unspecified)	0.534
C=C1CCN([C@H](C(=O)NCc2cc(OC)c(OC)c(OC)c2)C(C)C)S(=O)(=O)c2ccccc21	1.03

SMILES	B-score
CCc1ccc2c(c1)cc(CN(C(=S)Nc1ccccc1Cl)C1CC1)c1nnnn12	0.523
COc1ccc(OC)c(C(=O)c2coc3ccc(OC)cc23)c1	-3.61 (active)
COc1ccccc1N(C)S(=O)(=O)c1ccc(C(=O)N2CCC(C(N)=O)CC2)cc1	-0.0467
CSc1ccc(S(=O)(=O)NCc2ccc(Cl)cc2)cc1	-1.35
Cc1ccc(NC(=O)c2nc[nH]c2C(=O)N[C@@H](CCCCNC(=O)OC(C)(C)C)C(=O)OC(C)(C)C)cc1	-0.574
CC(C)=CC(=O)Nc1nnc(-c2ccc(F)cc2)s1	0.294
CCOC(=O)c1ccc(NC(=O)c2c(N)n(C)c(=O)[nH]c2=O)cc1	-2
O=c1[nH]snc1-c1c(Cl)cccc1Cl	0.688
Cc1nn(CC(=O)Nc2nc3ccccc3s2)c(C)c1[N+](=O)[O-]	-1.65
CCCn1c(C)cc(C(=O)COC(=O)c2c(C)nn(-c3ccccc3)c2C)c1C	-3.42
FC(F)(F)c1cc(C(F)(F)F)c2ccc(N3CCN(c4ccccc4)CC3)nc2n1	-0.29
C(=N/N1CCN(c2ccccc2)CC1)/c1cccs1	0.219
Cc1cccc(C(=O)Nc2ccccc2-c2nnn(CC(=O)Nc3ccc4c(c3)OCCO4)n2)c1	0.0432
COc1cccc(NC(=O)c2ccccc2SC)c1	0.424
CC(=O)NS(=O)(=O)c1ccc(NC(=O)/C=C/c2ccccc2Cl)cc1	-1.8
CCn1c(O)c2ccc(C(=O)N=NC(=O)c3cccnc3)cc2c1O	-0.0483
Cc1nn(-c2ccccc2)c(C)c1C(=O)OCC(=O)NC(=O)NC1CCCCC1	-5.85 (active)
C#CCOCCOCCOCCNc1nc(N2CCN(C(=O)[C@H](Cc3ccc(O)cc3)n3cc(C(N)CC(C)C)nn3)CC2)nc(N2CCN(C(=O)[C@H](CCC(=O)O)n3cc(C(N)[C@H](C)CC)nn3)CC2)n1 (stereo partly specified)	-0.0524
Fc1ccc(CSc2nnc(-c3cc4c(s3)-c3ccccc3CC4)o2)cc1	-3.39 (active)
Cc1nn(C)c(Oc2ccccc2)c1CCNS(=O)(=O)c1ccc(F)cc1	-1.06
COc1ccc(C(C(=O)NCc2ccccc2)N(Cc2cccs2)C(=O)c2cnccn2)cc1 (stereo unspecified)	-0.0118
COc1ccc(NC(=O)c2cccc(NC(=O)c3ccco3)c2)c(OC)c1	-2.2
